Legend:
Test in all cases: DAPPL (digital affinity profiling via proximity ligation, sequencing); 10 mM Tris-HCl pH 7.5, 50 mM NaCl, 1 mM DTT, 4% glycerol, room temperature, 30 min; GST-TFs on glutathione beads, 16-mer random dsDNA library, 0.1% formaldehyde crosslink after washing; high values mean tight binding
[1] = molecular target: T1, FEV (Homo sapiens, UniProt Q99581 1-238); details: protein: recombinant; tags: N-terminal GST; dsDNA, one strand shown
T1 sequence: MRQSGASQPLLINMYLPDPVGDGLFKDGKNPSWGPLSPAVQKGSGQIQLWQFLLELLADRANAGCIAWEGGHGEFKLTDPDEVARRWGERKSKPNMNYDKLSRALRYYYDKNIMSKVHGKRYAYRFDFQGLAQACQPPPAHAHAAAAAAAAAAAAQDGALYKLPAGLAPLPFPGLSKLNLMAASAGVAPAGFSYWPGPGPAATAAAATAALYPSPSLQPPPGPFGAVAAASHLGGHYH
Outline: (§1)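 Binding signal is each hexamer's read frequency for a factor divided by its frequency in the tag-only sample. The factors were GST-fused human transcription factors from yeast, captured on glutathione beads, DNA-barcoded and pooled with that sample. Pools were incubated with 200 nmole of a random double-stranded 16-mer DNA library in Tris/NaCl/DTT/glycerol buffer at room temperature for 30 min, then washed, crosslinked with 0.1% formaldehyde, proximity-ligated with BsaI/T4 ligase (1 h, 37 °C), PCR-amplified and sequenced on an Illumina NextSeq500.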

[2] = molecular target: ETV5 (Homo sapiens, UniProt P41161 1-510); details: protein: recombinant; tags: N-terminal GST; dsDNA, one strand shown
Outline: as §1

[3] = molecular target: HSF1 (Homo sapiens, UniProt Q00613 1-529); details: protein: recombinant; tags: N-terminal GST; chain copies: 3; dsDNA, one strand shown
Outline: as §1

[4] = molecular target: T2, SPIC (Homo sapiens, UniProt Q8N5J4 1-248); details: protein: recombinant; tags: N-terminal GST; dsDNA, one strand shown
T2 sequence: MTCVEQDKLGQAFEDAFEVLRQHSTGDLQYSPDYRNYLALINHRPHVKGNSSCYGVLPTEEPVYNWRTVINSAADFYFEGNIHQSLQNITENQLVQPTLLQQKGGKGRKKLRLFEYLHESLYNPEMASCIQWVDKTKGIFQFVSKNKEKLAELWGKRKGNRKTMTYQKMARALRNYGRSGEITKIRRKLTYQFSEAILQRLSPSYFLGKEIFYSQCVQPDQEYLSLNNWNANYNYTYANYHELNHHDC
Outline: as §1

[5] = molecular target: ELF4 (Homo sapiens, UniProt Q99607 1-663); details: protein: recombinant; tags: N-terminal GST; dsDNA, one strand shown
Outline: as §1

[6] = molecular target: T3, ELK4 (Homo sapiens, UniProt P28324-2 1-405); details: protein: recombinant; tags: N-terminal GST; dsDNA, one strand shown
T3 sequence: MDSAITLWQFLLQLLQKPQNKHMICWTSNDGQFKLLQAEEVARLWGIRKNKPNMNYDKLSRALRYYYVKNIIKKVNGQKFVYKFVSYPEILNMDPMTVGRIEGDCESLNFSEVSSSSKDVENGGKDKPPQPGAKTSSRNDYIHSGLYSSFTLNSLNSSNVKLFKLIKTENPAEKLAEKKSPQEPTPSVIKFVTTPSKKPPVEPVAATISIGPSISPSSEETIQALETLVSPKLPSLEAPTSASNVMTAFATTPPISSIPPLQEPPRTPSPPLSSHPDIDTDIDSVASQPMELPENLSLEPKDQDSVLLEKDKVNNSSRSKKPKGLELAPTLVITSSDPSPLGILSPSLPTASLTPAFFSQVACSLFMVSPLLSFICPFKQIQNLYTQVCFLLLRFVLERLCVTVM
Outline: as §1

[7] = molecular target: T4, ETV2 (Homo sapiens, UniProt O00321 1-342); details: protein: recombinant; tags: N-terminal GST; dsDNA, one strand shown
T4 sequence: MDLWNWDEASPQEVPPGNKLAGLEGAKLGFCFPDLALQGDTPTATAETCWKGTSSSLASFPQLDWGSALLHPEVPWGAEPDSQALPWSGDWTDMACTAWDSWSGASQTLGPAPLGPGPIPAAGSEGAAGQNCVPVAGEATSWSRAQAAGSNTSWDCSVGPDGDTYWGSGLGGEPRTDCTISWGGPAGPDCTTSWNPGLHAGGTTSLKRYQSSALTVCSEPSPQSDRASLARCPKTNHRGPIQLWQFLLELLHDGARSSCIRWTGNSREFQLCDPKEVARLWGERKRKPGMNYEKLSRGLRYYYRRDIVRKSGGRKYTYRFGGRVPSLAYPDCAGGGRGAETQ
Outline: as §1

[8] = molecular target: T5, ELF3 (Homo sapiens, UniProt P78545 1-371); details: protein: recombinant; tags: N-terminal GST; dsDNA, one strand shown
T5 sequence: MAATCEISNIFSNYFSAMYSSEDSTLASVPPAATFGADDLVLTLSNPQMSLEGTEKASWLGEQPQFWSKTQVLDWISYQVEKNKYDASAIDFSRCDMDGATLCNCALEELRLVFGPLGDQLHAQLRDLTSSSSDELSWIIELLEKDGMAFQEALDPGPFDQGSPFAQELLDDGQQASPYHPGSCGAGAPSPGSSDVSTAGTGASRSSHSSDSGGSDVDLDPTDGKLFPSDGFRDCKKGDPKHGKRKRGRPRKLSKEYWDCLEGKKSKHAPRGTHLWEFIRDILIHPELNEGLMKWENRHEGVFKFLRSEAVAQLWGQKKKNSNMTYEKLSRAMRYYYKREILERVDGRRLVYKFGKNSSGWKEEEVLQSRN
Outline: as §1

[9] = molecular target: CRX (Homo sapiens, UniProt O43186 1-299); details: protein: recombinant; tags: N-terminal GST; dsDNA, one strand shown
Outline: as §1

[10] = molecular target: ETV1 (Homo sapiens, UniProt P50549 1-477); details: protein: recombinant; tags: N-terminal GST; dsDNA, one strand shown
Outline: as §1

[11] = molecular target: T6, ERF (Homo sapiens, UniProt P50548 1-548); details: protein: recombinant; tags: N-terminal GST; dsDNA, one strand shown
T6 sequence: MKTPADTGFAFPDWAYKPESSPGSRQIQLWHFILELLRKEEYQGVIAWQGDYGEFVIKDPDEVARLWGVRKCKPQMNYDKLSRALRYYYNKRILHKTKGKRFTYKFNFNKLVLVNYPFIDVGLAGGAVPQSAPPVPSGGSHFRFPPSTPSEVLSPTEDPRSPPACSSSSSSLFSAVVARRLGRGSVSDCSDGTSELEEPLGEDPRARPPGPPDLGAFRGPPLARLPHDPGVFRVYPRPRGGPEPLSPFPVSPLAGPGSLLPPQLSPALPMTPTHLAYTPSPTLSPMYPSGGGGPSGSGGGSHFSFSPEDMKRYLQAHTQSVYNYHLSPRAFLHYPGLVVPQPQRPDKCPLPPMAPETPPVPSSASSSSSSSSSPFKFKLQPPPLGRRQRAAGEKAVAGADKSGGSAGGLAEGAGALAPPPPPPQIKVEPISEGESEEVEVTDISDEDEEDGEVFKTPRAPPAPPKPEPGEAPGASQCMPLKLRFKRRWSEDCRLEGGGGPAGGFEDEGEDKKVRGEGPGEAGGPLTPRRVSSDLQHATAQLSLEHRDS
Outline: as §1

[12] = molecular target: T7, ETV3L (Homo sapiens, UniProt Q6ZN32 1-361); details: protein: recombinant; tags: N-terminal GST; dsDNA, one strand shown
T7 sequence: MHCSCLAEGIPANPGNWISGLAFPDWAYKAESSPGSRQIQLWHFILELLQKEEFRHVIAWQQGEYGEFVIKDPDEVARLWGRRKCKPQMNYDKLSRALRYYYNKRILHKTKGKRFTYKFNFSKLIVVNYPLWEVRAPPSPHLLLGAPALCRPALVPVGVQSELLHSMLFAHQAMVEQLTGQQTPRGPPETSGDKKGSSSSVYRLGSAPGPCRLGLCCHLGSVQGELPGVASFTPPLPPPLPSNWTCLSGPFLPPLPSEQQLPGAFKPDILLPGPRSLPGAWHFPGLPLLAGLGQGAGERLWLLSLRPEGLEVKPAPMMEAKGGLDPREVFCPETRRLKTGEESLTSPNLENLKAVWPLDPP
Outline: as §1

[13] = molecular target: T8, ETS2 (Homo sapiens, UniProt P15036 1-469); details: protein: recombinant; tags: N-terminal GST; dsDNA, one strand shown
T8 sequence: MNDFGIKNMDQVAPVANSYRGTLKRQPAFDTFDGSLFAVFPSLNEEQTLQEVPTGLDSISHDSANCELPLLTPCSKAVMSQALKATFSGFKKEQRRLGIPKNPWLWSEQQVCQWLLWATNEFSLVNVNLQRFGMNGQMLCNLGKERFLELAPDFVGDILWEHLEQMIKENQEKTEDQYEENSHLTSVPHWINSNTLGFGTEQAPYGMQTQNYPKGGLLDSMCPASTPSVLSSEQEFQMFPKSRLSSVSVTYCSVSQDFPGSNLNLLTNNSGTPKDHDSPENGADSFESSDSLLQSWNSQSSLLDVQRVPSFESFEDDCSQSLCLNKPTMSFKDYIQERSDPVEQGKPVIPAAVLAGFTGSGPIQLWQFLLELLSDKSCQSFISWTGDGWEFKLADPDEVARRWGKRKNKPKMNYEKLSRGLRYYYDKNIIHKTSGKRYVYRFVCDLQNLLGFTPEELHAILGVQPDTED
Outline: as §1

[14] = molecular target: T9, SPDEF (Homo sapiens, UniProt O95238 1-335); details: protein: recombinant; tags: N-terminal GST; dsDNA, one strand shown
T9 sequence: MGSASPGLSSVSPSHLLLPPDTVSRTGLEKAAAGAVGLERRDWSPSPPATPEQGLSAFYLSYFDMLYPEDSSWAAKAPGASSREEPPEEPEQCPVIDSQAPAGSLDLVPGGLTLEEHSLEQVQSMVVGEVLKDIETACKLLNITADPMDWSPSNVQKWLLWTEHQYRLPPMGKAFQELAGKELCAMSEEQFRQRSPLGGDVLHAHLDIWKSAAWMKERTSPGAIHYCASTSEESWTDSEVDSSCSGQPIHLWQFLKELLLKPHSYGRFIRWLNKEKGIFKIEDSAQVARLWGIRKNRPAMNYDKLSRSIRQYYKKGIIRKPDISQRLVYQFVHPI
Outline: as §1

[15] = molecular target: T10, ETV7 (Homo sapiens, UniProt Q9Y603 1-341); details: protein: recombinant; tags: N-terminal GST; dsDNA, one strand shown
T10 sequence: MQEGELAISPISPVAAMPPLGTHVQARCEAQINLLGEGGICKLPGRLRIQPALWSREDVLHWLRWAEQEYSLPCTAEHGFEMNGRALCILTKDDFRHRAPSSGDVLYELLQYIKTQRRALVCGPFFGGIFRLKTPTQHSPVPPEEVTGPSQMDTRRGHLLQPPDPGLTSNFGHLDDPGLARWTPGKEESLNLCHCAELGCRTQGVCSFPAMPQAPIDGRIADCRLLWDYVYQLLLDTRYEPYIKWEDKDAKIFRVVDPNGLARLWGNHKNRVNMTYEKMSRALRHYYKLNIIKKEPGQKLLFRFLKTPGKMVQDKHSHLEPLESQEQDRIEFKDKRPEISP
Outline: as §1

[16] = molecular target: T11, ELF5 (Homo sapiens, UniProt Q9UKW6-2 1-255); details: protein: recombinant; tags: N-terminal GST; dsDNA, one strand shown
T11 sequence: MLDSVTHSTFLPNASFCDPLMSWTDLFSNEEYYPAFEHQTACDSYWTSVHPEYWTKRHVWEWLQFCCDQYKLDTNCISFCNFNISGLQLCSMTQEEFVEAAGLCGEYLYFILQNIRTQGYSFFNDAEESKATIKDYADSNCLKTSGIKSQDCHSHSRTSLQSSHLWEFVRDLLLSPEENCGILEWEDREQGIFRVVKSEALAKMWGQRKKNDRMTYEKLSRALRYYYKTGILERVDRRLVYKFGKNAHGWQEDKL
Outline: as §1

[17] = molecular target: T12, ETV3 (Homo sapiens, UniProt P41162-2 1-143); details: protein: recombinant; tags: N-terminal GST; dsDNA, one strand shown
T12 sequence: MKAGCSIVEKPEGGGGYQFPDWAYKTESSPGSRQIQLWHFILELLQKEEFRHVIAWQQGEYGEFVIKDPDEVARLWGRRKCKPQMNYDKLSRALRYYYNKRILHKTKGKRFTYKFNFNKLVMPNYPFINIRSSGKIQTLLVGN
Outline: as §1

[18] = molecular target: ETV6 (Homo sapiens, UniProt P41212 1-452); details: protein: recombinant; tags: N-terminal GST; dsDNA, one strand shown
Outline: as §1

Sequence of HSF1 (Q00613 whole entry): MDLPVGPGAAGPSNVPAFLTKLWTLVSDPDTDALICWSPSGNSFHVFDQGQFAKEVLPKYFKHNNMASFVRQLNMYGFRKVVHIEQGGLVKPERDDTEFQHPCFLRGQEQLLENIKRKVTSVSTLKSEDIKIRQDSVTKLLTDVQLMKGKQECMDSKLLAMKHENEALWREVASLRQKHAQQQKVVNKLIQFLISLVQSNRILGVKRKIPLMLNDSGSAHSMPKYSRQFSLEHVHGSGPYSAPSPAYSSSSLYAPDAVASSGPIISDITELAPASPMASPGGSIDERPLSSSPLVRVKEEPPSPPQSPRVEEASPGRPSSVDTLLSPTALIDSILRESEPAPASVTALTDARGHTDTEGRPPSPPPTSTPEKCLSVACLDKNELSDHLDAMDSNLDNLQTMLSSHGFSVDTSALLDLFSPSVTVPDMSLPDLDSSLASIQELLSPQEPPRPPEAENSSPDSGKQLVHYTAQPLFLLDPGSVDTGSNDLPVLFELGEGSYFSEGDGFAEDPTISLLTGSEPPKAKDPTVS
Sequence of CRX (O43186 whole entry): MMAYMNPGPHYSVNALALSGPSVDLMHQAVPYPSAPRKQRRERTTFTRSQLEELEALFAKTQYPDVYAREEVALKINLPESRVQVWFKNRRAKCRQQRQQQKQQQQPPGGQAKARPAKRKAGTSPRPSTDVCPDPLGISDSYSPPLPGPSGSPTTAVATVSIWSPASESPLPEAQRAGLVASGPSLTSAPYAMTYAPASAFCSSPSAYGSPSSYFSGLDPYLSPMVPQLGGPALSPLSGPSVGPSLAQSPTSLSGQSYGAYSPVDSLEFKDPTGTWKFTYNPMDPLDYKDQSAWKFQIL
Sequence of ETV6 (P41212 whole entry): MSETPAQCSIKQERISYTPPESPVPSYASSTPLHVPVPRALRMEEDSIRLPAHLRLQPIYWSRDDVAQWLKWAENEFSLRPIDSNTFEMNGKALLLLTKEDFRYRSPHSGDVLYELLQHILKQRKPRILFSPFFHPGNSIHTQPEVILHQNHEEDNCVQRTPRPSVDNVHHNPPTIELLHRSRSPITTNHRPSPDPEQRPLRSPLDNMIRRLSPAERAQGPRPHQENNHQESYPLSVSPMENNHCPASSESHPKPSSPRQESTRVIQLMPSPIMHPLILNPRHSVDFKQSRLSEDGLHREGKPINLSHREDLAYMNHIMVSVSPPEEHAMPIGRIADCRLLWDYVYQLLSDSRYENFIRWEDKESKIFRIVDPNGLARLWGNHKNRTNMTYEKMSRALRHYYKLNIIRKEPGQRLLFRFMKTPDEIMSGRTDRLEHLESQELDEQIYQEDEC
Sequence of ETV5 (P41161 whole entry): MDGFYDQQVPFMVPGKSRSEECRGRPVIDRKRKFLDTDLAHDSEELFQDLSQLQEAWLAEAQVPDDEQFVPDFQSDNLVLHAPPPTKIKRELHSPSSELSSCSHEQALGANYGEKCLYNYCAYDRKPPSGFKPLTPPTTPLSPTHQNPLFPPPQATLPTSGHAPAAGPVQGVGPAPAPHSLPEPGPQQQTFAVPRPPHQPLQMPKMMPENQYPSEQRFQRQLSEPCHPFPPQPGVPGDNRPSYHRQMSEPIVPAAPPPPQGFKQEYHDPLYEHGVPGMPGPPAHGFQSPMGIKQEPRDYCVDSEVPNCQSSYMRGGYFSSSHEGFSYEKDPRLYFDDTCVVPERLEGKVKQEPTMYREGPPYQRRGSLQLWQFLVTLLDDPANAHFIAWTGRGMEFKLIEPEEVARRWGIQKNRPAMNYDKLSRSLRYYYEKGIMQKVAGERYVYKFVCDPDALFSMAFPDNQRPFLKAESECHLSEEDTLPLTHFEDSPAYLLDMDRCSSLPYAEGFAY
Sequence of ETV1 (P50549 whole entry): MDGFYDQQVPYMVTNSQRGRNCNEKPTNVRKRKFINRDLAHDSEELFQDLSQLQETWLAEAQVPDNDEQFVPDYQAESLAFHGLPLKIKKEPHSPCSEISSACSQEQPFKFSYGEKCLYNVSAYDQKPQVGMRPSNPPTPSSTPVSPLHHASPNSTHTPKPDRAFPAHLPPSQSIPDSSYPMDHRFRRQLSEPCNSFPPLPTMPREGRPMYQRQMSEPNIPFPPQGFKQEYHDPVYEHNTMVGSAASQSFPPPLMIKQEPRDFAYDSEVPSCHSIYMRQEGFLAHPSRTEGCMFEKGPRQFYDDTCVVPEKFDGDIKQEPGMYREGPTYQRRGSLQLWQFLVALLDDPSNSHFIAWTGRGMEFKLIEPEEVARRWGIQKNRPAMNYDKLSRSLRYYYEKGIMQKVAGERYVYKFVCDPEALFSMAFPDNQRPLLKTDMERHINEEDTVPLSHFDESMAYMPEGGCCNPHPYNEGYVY
Sequence of ELF4 (Q99607 whole entry): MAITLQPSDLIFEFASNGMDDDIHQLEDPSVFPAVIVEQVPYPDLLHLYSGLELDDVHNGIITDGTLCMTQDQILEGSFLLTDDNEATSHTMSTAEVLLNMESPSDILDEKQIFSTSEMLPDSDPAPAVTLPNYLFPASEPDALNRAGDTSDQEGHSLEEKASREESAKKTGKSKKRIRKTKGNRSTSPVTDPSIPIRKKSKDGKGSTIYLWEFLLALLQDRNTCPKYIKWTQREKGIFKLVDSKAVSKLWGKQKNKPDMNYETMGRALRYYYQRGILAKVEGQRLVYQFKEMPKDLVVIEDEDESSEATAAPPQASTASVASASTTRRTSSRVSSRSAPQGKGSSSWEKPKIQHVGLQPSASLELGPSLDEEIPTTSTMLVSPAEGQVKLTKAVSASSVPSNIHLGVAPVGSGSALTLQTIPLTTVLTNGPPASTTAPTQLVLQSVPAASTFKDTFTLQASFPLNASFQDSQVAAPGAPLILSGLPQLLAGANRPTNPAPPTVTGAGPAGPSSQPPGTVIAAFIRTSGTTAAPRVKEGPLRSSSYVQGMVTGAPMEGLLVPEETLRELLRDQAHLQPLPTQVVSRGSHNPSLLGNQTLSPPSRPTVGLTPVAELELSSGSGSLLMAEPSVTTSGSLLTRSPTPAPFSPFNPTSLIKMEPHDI

Q: For TTCGCA, which binding signal [1] is on record?
A: Its binding signal is 1.4 fold enrichment (6-mer frequency, TF over GST control).

Q: And the binding signal [2]?
A: Its binding signal is 1.15 fold enrichment (6-mer frequency, TF over GST control).

Q: What about the binding signal [3] of the same sequence?
A: The binding signal was 1.31 fold enrichment (6-mer frequency, TF over GST control).

Q: What about the binding signal [4] of the same sequence?
A: The binding signal was 1.32 fold enrichment (6-mer frequency, TF over GST control).

Q: What about the binding signal [5] of the same sequence?
A: The binding signal was 1.26 fold enrichment (6-mer frequency, TF over GST control).

Q: What about the binding signal [6] of the same sequence?
A: The binding signal was 1.2 fold enrichment (6-mer frequency, TF over GST control).

Q: What about the binding signal [7] of the same sequence?
A: Its binding signal is 1.34 fold enrichment (6-mer frequency, TF over GST control).

Q: And the binding signal [8]?
A: The binding signal was 1.11 fold enrichment (6-mer frequency, TF over GST control).

Q: And the binding signal [9]?
A: The binding signal was 1.28 fold enrichment (6-mer frequency, TF over GST control).

Q: What about the binding signal [10] of the same sequence?
A: Its binding signal is 1.32 fold enrichment (6-mer frequency, TF over GST control).

Q: What about the binding signal [11] of the same sequence?
A: The binding signal was 1.46 fold enrichment (6-mer frequency, TF over GST control).

Q: And the binding signal [12]?
A: The binding signal was 1.32 fold enrichment (6-mer frequency, TF over GST control).

Q: What about the binding signal [13] of the same sequence?
A: Its binding signal is 1.18 fold enrichment (6-mer frequency, TF over GST control).

Q: What about the binding signal [14] of the same sequence?
A: The binding signal was 1.31 fold enrichment (6-mer frequency, TF over GST control).

Q: What about the binding signal [15] of the same sequence?
A: The binding signal was 1.26 fold enrichment (6-mer frequency, TF over GST control).

Q: And the binding signal [16]?
A: Its binding signal is 1.27 fold enrichment (6-mer frequency, TF over GST control).

Q: What about the binding signal [17] of the same sequence?
A: Its binding signal is 1.34 fold enrichment (6-mer frequency, TF over GST control).

Q: And the binding signal [18]?
A: The binding signal was 1.22 fold enrichment (6-mer frequency, TF over GST control).

Reference: article PMC7862700, “An all-to-all approach to the identification of sequence-specific readers for epigenetic DNA modifications on cytosine”
